Measurements from PubChem BioAssay AID652016 (National Center for Advancing Translational Sciences (NCATS), 2013).
Records with an inconclusive call do not appear. The source made the active and inactive calls. Calls come from the whole dose curve; as a rule, active = well fitted inhibition curve with a large enough effect; inconclusive = small, poorly fitted or top-dose-only effect; inactive = flat fitted curve, though single readings scatter.

These compounds were tested against Luciferin 4-monooxygenase (Photinus pyralis) (UniProt P08659) (assay: qHTS Assay for Inhibitors of Firefly Luciferase from the GSK Published Protein Kinase Inhibitor Set). Conditions: purified firefly luciferase, luminescence inhibition; series mostly up to 57.5 µM; activity change, negative = inhibition: at the top concentration.
Luciferin 4-monooxygenase (Photinus pyralis), sequence (P08659 whole entry, looked up): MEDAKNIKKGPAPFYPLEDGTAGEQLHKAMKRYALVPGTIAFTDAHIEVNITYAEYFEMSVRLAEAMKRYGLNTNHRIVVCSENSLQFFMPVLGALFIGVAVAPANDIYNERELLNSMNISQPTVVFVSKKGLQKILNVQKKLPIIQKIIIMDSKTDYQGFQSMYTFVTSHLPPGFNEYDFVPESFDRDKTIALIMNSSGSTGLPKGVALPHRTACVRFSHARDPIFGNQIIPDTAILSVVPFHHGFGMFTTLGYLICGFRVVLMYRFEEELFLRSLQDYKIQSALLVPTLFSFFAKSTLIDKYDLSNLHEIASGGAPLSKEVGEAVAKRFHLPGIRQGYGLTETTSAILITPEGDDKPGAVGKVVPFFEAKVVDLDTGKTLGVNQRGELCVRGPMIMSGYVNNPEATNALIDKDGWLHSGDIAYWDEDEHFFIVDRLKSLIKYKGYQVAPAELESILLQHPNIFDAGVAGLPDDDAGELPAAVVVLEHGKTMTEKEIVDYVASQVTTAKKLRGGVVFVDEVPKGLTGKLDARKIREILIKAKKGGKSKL
In short: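 Enzyme-level luminescence assay: compounds titrated (about 60uM down to 300pM) into substrate buffer (10uM ATP, 10uM D-luciferin, pH 7.5 Tris acetate with Mg, Tween-20, BSA), then 10nM firefly luciferase added; read after ~5 min.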
% is set by controls: 0 for no effect and ±100 for the full control effect; potency is the fitted concentration of half-maximal effect.

Row | SMILES | activity change, negative = inhibition | Potency
1 | O=C1Nc2ccc(I)cc2C1=Cc1cc(Br)c(O)c(Br)c1 | -3.81% (inactive) | 
2 | NC(=O)c1sc(-n2cnc3cc(C(F)(F)F)ccc32)cc1OCc1ccccc1Br | 8.49% (inactive) | 
3 | COc1cc(Nc2ncc3c(C)nc(-c4cccc(Oc5ccccc5)c4)n3n2)cc(OC)c1OC | 0.978% (inactive) | 
4 | COc1ccc(-c2nn3ncccc3c2-c2ccnc(Nc3ccc(Cl)c(C(F)(F)F)c3)n2)cc1 | 9.12% (inactive) | 
5 | Nc1nonc1-c1nc2cnccc2n1C1CC1 | 5.21% (inactive) | 
6 | OCCCNc1nccc(-c2c(-c3ccc(F)cc3)nn3cc(C(F)(F)F)ccc23)n1 |  | 32.6 µM (active)
7 | Nc1ncc(-c2cccc(S(N)(=O)=O)c2)c2scc(-c3ccc(F)c(Cl)c3)c12 | -12.8% (inactive) | 
8 | CC(C)=Cc1cccc2[nH]c(O)c(N=Nc3ccc(S(N)(=O)=O)cc3)c12 | 3.89% (inactive) | 
9 | Fc1ccc(-c2ncn(C3CCNCC3)c2-c2ccnc(Oc3ccc(Oc4ccccc4)cc3)n2)cc1 | 15.8% (inactive) | 
10 | N#Cc1cccc(Nc2ncc(-c3ccccc3)o2)c1 |  | 1.03 µM (active)
11 | FC(F)(F)CNc1nccc(-c2cnn3ncccc23)n1 | -26.5% (inactive) | 
12 | CCS(=O)(=O)c1ccc(OC)c(Nc2nccc(N(C)c3ccc4c(C)[nH]nc4c3)n2)c1 | 0.285% (inactive) | 
13 | COc1ccc2nc3c4nc5ccc(OC)cc5c4c4c(=O)[nH]c(=O)c4c3c2c1 | -4.51% (inactive) | 
14 | CCCNc1cccc(-n2ncc3c(NN=Cc4ccncc4)ncnc32)c1 | -12.7% (inactive) | 
15 | CS(=O)(=O)CCNCc1ccc(-c2ccc3ncnc(Nc4ccc(OCc5ccccc5)c(C(F)(F)F)c4)c3c2)o1 | -16.6% (inactive) | 
16 | CCS(=O)(=O)c1ccc(OC)c(Nc2ncc(-c3cccc(-c4ccccc4F)c3)o2)c1 | -18.1% (inactive) | 
17 | CCn1c(-c2nonc2N)nc2c(C#CC(C)(C)O)nc(CN3CCCC3)cc21 | 9.71% (inactive) | 

Row | SMILES | activity change, negative = inhibition | Potency
18 | NCc1ccc(-c2nc(-c3ccc(Cl)c(O)c3)c(-c3ccncc3)[nH]2)cc1 | -11.5% (inactive) | 
19 | CCOc1nccc2c1nc(-c1nonc1N)n2CC | 14.4% (inactive) | 
20 | Oc1[nH]c2ccccc2c1C=Nc1ccc(-n2cncn2)cc1 |  | 18.3 µM (active)
21 | O=C1Nc2ccc(C(=O)c3ccco3)cc2/C1=C/c1cc(Cl)c(O)c(Cl)c1 |  | 18.3 µM (active)
22 | NS(=O)(=O)c1cccc(Nc2cc(-c3ccc(F)cc3)[nH]n2)c1 |  | 11.6 µM (active)
23 | COC(=O)Nc1nc2ccc(Oc3ccc(NC(=O)Nc4cccc(Br)c4)cc3)cc2[nH]1 | -19.6% (inactive) | 
24 | CCCN1CCCC(c2ccc(Nc3nc(Nc4cc(F)ccc4C(N)=O)c4cc[nH]c4n3)c(OC)c2)C1 (stereo not drawn) | 27.6% (inactive) | 
25 | COc1ccc(-c2oc3ncnc(N)c3c2-c2ccc(NC(=O)Nc3cc(C(F)(F)F)ccc3F)cc2)cc1 | 0.585% (inactive) | 
26 | CC(Oc1cc(-n2cnc3ccc(OC4CCN(C)CC4)cc32)sc1C(N)=O)c1ccccc1Cl (stereo not drawn) | 4.46% (inactive) | 
27 | CNC(=O)c1cccc(C#Cc2cncnc2Nc2ccc(OCc3cccc(F)c3)c(Cl)c2)c1 | -14.8% (inactive) | 
28 | Cc1cc(O)cc(C)c1C=Cc1cncc(C(=O)N(C)C)c1 | 9.42% (inactive) | 
29 | CS(=O)(=O)CCN(CC#N)Cc1ccc(-c2ccc3ncnc(Nc4ccc(OCc5cccc(F)c5)c(Cl)c4)c3c2)o1 | 8.94% (inactive) | 
30 | Cc1ccc(NC(=O)c2ccnc(N3CCCC3)c2)cc1-c1ccc(C(=O)NCC2CC2)cc1 | -8.62% (inactive) | 
31 | N#Cc1c(NC(=O)c2ccc(F)cc2)sc2c1CCCC2 |  | 0.919 µM (active)
32 | c1cc(-c2cnn3nc(N4CCOCC4)ccc23)nc(NC2CC2)n1 |  | 4.61 µM (active)
33 | CCn1c(-c2nonc2N)nc2c(C#CC(C)(C)O)ncc(OCC3CCNCC3)c21 | 6.19% (inactive) | 
